VDR inh: Inhibitors of the vitamin D receptor (VDR): qHTS | 0.93% of 400,000 active | VDR-SRC2-3 peptide fluorescence polarization, 2 h | Vitamin D3 receptor (Homo sapiens), P11473 | AID 504847, 2011 | Potency, µM, hits mostly inhibitors
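Fluorescence polarization assay of small-molecule disruption of VDR binding to coregulator peptide SRC2-3. Compounds and controls pin-transferred, then read after 2 h incubation at ambient room temperature.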
TDP1 block: qHTS Assay for Inhibitors of Tyrosyl-DNA Phosphodiesterase (TDP1); Tyrosyl-DNA phosphodiesterase 1 (Homo sapiens), Q9NUW8; recombinant TDP1, AlphaScreen DNA substrate cleavage; Potency, µM (top dose mostly 130 µM), usual class: inhibitors; 0.28% of 350,000 active; AID 485290, 2010; note: nearly all actives have a fitted effect of over 40% in size
Target sequence (Q9NUW8 whole entry, looked up): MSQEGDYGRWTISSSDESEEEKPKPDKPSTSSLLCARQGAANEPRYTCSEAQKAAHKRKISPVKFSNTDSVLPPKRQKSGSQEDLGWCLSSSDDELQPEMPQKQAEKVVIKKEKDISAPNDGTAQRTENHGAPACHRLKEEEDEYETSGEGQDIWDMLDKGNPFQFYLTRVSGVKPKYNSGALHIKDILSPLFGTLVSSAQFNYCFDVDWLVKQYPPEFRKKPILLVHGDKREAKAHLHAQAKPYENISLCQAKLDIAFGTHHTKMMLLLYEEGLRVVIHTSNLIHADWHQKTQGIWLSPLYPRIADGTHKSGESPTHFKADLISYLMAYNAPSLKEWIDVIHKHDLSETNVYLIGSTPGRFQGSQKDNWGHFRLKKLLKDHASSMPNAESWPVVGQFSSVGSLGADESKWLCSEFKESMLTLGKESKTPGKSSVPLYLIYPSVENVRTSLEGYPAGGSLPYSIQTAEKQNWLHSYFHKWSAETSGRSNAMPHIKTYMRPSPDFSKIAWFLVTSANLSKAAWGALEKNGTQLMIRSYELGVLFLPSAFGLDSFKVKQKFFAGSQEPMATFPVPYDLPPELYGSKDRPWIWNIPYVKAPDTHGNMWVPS
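Tdp1 1 nM final; 15 min RT w/ cpd; substrate 15 nM, 5 min; beads 10 ug/ml, 10 min; AlphaScreen read. Neg ctrl: no enzyme.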
DT40 TDP1 CPT: qHTS for Inhibitors of human tyrosyl-DNA phosphodiesterase 1 (TDP1): qHTS in cells in presence of CPT; AID 686979, 2013; chicken DT40 Tdp1-/-;hTDP1 cells + 20 nM CPT, ATP luminescence, 48 h; 12% of 420,000 active; Potency, µM (doses to about 46.2 µM), usual class: inhibitors; note: nearly all actives have a fitted effect of over 55% in size
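Chicken DT40 Tdp1-/- cells stably complemented with human TDP1 were seeded at 400 cells/well in medium containing 20 nM camptothecin, exposed to pin-transferred compounds, and grown at 37 °C for at least 48 hr. Viability was read as ATP luminescence.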
PLK1 PBD inh: qHTS for Inhibitors of PLK1-PDB (polo-like kinase 1 - polo-box domain): Primary Screen; 2.8% of 360,000 active; Potency, µM, hits mostly inhibitors; Serine/threonine-protein kinase PLK1 (Homo sapiens), P53350; AID 720504, 2013; Plk1 PBD binding of FITC phosphopeptide, fluorescence polarization; note: series mostly up to about 57 µM; nearly all actives have a fitted effect of over 65% in size
DT40 TDP1 no CPT: qHTS for Inhibitors of human tyrosyl-DNA phosphodiesterase 1 (TDP1): qHTS in cells in absence of CPT | 15% of 420,000 active | AID 686978, 2013 | Potency, µM (top dose mostly 46.2 µM), most hits filed as inhibitors | DT40 Tdp1-/- hTDP1 cells, no CPT, ATP luminescence, 48 h; note: nearly all actives have a fitted effect of over 55% in size
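DT40 Tdp1-/-;hTDP1 cells, no CPT (DMSO vehicle only), 400 cells/well; compounds pin-transferred; ≥48 hr, 37 °C; CellTiter-Glo 30 min RT dark, luminescence read.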
KAT2A inh: qHTS Assay for Inhibitors of GCN5L2; Histone acetyltransferase KAT2A (Homo sapiens), Q92830; GCN5L2 HAT assay, ThioGlo1 CoA-SH fluorescence; Potency, µM (titrated, usually from 58.9 µM), actives largely listed as inhibitors; 0.21% of 390,000 active; AID 504327, 2011
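ThioGlo1-coupled HAT assay: 20nM GCN5L2, 70uM acetyl-CoA, 75uM H3(1-25) peptide, pH 7.5. Fluorescence read at 340/540nm at start and after 20 min at room temperature.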
Each line names hits and unclear results; the compound was inactive in the other large screens. In the library only some 18% were active in any assay of this set; here they are far more common. Calls come from the whole dose curve; as a rule, active = well fitted curve in the direction sought with a large enough effect; inconclusive = small, poorly fitted or top-dose-only effect, or another doubt; inactive = no such curve, though single readings can be large; an effect the other way counts as inactive or inconclusive.

CC(C)(C)N(NC(=O)OCc1ccccc1)C(=O)c1ccccc1Cl	none
Cc1ccc(NC(=O)C2CCN(C(=O)c3ccco3)CC2)cc1C	none (no result: TDP1 block)
COc1ccc2cc(C(N)=O)c(=Nc3ccc(C)cc3)oc2c1	VDR inh inconclusive, DT40 TDP1 no CPT 8.2µM
C=CCn1c[n+](CC(=O)c2ccc(Br)s2)c2ccccc21	DT40 TDP1 CPT 21µM, DT40 TDP1 no CPT 12µM
COc1ccc(CCNc2oc(COc3ccccc3F)nc2C#N)cc1OC	DT40 TDP1 CPT inconclusive, PLK1 PBD inh 27µM, DT40 TDP1 no CPT 26µM
CCOC(=O)C1=C(C)NC(C)=C(C(=O)OC)[C@H]1c1cccc([N+](=O)[O-])c1	DT40 TDP1 CPT 27µM, DT40 TDP1 no CPT 24µM (no result: VDR inh, PLK1 PBD inh, KAT2A inh)
COc1ccc2c(CC(=O)OCC(=O)Nc3ccc4c(c3)OCO4)coc2c1	VDR inh 17.8µM, DT40 TDP1 CPT inconclusive, PLK1 PBD inh 16.8µM, DT40 TDP1 no CPT inconclusive
O=C(c1cc(F)c(F)cc1Cl)N1CCN(S(=O)(=O)c2cccs2)CC1	KAT2A inh inconclusive
O=S(=O)(/N=C(/NC(=S)Nc1ccccc1)c1ccccc1)c1ccc(Cl)cc1	VDR inh inconclusive, PLK1 PBD inh 11.9µM
COc1ccc(CC(=O)NCc2n[nH]c(=S)n2-c2ccc(Br)cc2)cc1	PLK1 PBD inh inconclusive
CN1C(=O)C(c2cn(C)c3ccccc23)(c2cn(C)c3ccccc23)c2cc(Br)ccc21	none (no result: VDR inh, TDP1 block, KAT2A inh)
COc1cc(-c2noc(-c3ccc(NCc4ccco4)c([N+](=O)[O-])c3)n2)cc(OC)c1OC	DT40 TDP1 CPT 12µM, DT40 TDP1 no CPT 7.3µM (no result: PLK1 PBD inh)
CC1=CC2(C)NC(=O)C(C)C12 (stereo not given)	none (no result: VDR inh, TDP1 block, KAT2A inh)
COc1ccc(-c2noc(CSc3nnc(Cc4ccccc4)n3-c3ccc(F)cc3)n2)cc1	DT40 TDP1 CPT inconclusive, DT40 TDP1 no CPT 16µM (no result: PLK1 PBD inh)
O=C(Cn1c(NCCCO)nc2ccccc21)c1ccc(F)cc1	none (no result: TDP1 block)
COC(=O)CC1Oc2ccccc2-n2cc(-c3ccc(F)cc3)nc21 (stereo not given)	DT40 TDP1 CPT 9.2µM, DT40 TDP1 no CPT 8.2µM (no result: PLK1 PBD inh)
CC(OC(=O)CC1Sc2ccccc2NC1=O)C(=O)N(C)Cc1ccccc1 (stereo not given)	DT40 TDP1 CPT inconclusive, PLK1 PBD inh 19µM, DT40 TDP1 no CPT 21µM (no result: TDP1 block, KAT2A inh)
COc1cc2c(cc1OC)CN(C(=O)CSc1ccccc1C)CC2	DT40 TDP1 CPT inconclusive, PLK1 PBD inh 27µM, DT40 TDP1 no CPT inconclusive
COCCCn1c(C(=O)Nc2ccc3c(c2)OCO3)cc2c(=O)n3ccccc3nc21	VDR inh inconclusive, DT40 TDP1 CPT 18.4µM, PLK1 PBD inh 2.99µM, DT40 TDP1 no CPT 25.9µM
CC(C)(C)C1CCc2c(sc(NC(=O)C3CC=CCC3C(=O)O)c2C#N)C1 (stereo not given)	VDR inh inconclusive, PLK1 PBD inh 21µM
COCCCNC(=O)CC1C(=O)N(Cc2ccccc2)C(C)c2nc3ccccc3n21 (stereo not given)	none
COc1ccc(Br)c(Cn2c(C)c(C(=O)NCc3cccc([N+](=O)[O-])c3)sc2=O)c1	none (no result: VDR inh, TDP1 block, KAT2A inh)
O=C(CCc1nc2ccccc2[nH]c1=O)N/N=C/c1ccccc1	none
COc1ccc(C)cc1NC(=O)c1cc2c(=O)n3cccc(C)c3nc2s1	none (no result: PLK1 PBD inh)
CNC(=S)N1N=C(c2ccc(C)cc2)CC1c1ccc(Br)cc1 (stereo not given)	DT40 TDP1 CPT 10.3µM, DT40 TDP1 no CPT 7.31µM
